The whole screen tested about 310,000 compounds, of which about 14,000 (4.5%) showed an effect of 50% or more. The effect is printed as a negative number. Many of the other results were omitted from the sample, so strong results are more common in it than they were.
The molecules below were run against human ether-à-go-go-related gene (hERG) potassium channel (human, UniProt Q12809) (assay: primary screen, population patch clamp on CHO cells stably expressing hERG; higher = less effect of the substance).
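Also: peak tail current of the secondary pulse compared with the same well before compound.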

Chain of human ether-à-go-go-related gene (hERG) potassium channel (Q12809 whole entry, looked up): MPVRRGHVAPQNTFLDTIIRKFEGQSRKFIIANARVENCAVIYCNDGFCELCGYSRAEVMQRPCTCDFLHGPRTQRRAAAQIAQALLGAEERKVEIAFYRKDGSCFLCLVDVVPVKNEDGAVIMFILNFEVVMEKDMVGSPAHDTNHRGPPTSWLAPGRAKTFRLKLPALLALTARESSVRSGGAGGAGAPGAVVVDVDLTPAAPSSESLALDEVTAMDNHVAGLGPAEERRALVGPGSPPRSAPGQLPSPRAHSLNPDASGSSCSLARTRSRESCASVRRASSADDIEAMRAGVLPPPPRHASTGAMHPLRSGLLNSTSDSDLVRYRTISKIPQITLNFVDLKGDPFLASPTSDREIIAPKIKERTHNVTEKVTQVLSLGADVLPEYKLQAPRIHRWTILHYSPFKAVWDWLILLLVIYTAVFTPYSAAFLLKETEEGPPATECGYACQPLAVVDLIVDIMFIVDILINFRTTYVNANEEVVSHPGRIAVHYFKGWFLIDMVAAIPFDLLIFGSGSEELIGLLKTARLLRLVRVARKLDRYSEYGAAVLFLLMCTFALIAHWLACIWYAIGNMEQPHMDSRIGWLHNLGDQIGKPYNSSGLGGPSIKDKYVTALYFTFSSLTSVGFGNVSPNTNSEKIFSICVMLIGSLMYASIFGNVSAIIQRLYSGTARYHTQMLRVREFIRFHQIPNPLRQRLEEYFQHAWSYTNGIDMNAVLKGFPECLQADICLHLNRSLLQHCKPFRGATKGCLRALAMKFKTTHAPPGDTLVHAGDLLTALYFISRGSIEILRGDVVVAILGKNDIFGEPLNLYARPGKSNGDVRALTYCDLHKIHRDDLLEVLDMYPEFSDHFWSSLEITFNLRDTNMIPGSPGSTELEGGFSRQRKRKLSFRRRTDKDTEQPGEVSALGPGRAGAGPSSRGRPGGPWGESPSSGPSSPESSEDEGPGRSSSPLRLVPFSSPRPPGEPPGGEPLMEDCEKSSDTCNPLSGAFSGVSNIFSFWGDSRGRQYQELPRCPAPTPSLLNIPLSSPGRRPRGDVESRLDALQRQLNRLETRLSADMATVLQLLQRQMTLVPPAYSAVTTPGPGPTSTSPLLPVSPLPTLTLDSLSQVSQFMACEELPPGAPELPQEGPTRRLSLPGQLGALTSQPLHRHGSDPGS

SMILES	hERG current change (%, negative = inhibition) at 10uM [%]
Cc1c(NC(=O)CSc2ncnc3c2cnn3-c2ccccc2)c(=O)n(-c2ccccc2)n1C	-64.1
CCN=C1S/C(=C\c2cn(C(C)=O)nc2-c2ccccc2)C(=O)N1CC	8.23
COCCn1c(N)c(Sc2ccc([N+](=O)[O-])cc2)c(=O)[nH]c1=O	-46.5
CCCn1c(NC(=O)c2ccc(C)cc2)nc2ccccc21	-22.8
O=c1[nH]cnc2c1nc(SCc1ccccc1)n2C1OC(CO)C(O)C1O (centres unmarked)	-2.32
CCOc1cc(C(=O)OCC(=O)N(C)c2ccccc2)cc(OCC)c1OCC	-17.6
O=C(/C=C/Nc1ccccc1F)c1cccs1	1.08
CC(C)(C)c1nc(S(=O)(=O)c2ccc(Cl)cc2)c(N2CCOCC2)o1	-14.2
Cc1cc(Cl)c2oc(C(=O)N3CCN(c4ccncc4)CC3)c(C)c2c1	-75.9
CCN(CC)CCSc1nc2ccccc2n1Cc1ccccc1.Cl	-74.1
Cc1sc2nc(COC(=O)c3cccc(OC(F)F)c3)[nH]c(=O)c2c1C	0.0335
O=c1[nH]cccc1-c1nc2cc(Cl)ccc2n1Cc1ccccc1	-12
Cc1ccc(-n2nnnc2SCC(=O)Nc2ccccc2N2CCCCC2)cc1C	14.3
Clc1ccc(Cn2ncc3c(N4CCCC4)ncnc32)cc1	-56.7
O=C(NC1CC1)C1CCN(C2CCN(C(=O)/C=C/c3ccc(F)cc3)CC2)CC1	-62.9
C[C@@H]1CC[C@@]23COC(=O)C2=CCC[C@@H]3[C@@]1(C)CC/C(=C/CO)CO	-6.27
CCN1CCCC1CNc1ncnc2c1[nH]c1ccc(F)cc12 (centres unmarked)	-76.6
Cc1ccnc(NC(=O)CCCc2ccccc2)c1	13
CC1(C)C(=O)OC(c2ccc([N+](=O)[O-])cc2)C(C)(C)C1=O (centres unmarked)	18.4
COc1ccc(C(=O)NC(C)c2ccc(-n3ccnc3)cc2)c(OC)c1OC (centres unmarked)	-53.1
CCN(C(=S)NCCOC)c1cccc2ccccc12	8.8
CCOC(=O)c1c(-c2ccccc2)oc2ccc(O)c(CN3CCCC3)c12	-64.3
C=CCn1c(=N)c(S(=O)(=O)c2ccc(C)c(C)c2)cc2c(=O)n3ccccc3nc21	14.3
CN1CCN(C(c2ccccc2)c2ccccc2)CC1.Cl	-12.1

SMILES	hERG current change (%, negative = inhibition) at 10uM [%]
O=C(Nc1nnc(-c2ccncc2)o1)c1ccc2ccccc2c1	-3.08
CN(C)CC1CCCCC1OC(=O)/C=C/c1ccccc1.Cl (centres unmarked)	-33.2
COc1cc(C(=O)Nc2ccc3nc4n(c(=O)c3c2)CCCCC4)cc(OC)c1OC	-67.7
S=C(NCc1ccccc1)N1CCCCC1	-1.03
CN1CCN(CC(=O)Nc2c(C#N)cnn2-c2ccccc2)CC1	12.1
CSc1ccccc1NC(=S)N/N=C/c1cccn1Cc1ccc(F)cc1	-6.67
OCC1(CCc2ccccc2)CCN(C/C=C/c2ccccc2)CC1	-80.9
O=C(COC(=O)CCSc1ccccc1)NCc1ccccc1Cl	22.4
CCCCCOC(=O)Cn1c(=O)oc2ccc(C)cc21	-10.6
O=C(CSc1nc2ccsc2c(=O)n1CC1CCC(C(=O)O)CC1)c1ccc(Cl)cc1 (centres unmarked)	33.9
Cc1cc(C)cc(NC(=O)CSc2nc3[nH]ncc3c(=O)[nH]2)c1	11.8
O=C(NCCCN1CCc2ccccc2C1)Nc1ccc(Br)cc1	-71.7
O=C(c1ccco1)N1CCN(Cc2nnc(-c3ccccc3F)o2)CC1	9.67
COc1ccc(OCC(O)CN2CCCC2)cc1 (centres unmarked)	15.2
CC1CCc2c(sc(NC(=O)CN3CCN(C(=O)c4ccco4)CC3)c2C#N)C1 (centres unmarked)	-41.5
COc1cc(NC(=O)c2ccccc2)c(OC)cc1NC(=O)CN1C(=O)NC2(CCCCC2C)C1=O (centres unmarked)	-49.8
O=C(NCCCl)Nc1cccnc1Cl	12.2
O=C(CNC(=O)c1ccccc1)OCc1cccc(Br)c1	-17.8
COc1cc([N+](=O)[O-])ccc1NC(=O)NCc1ccccn1	11.7
CC(C)c1nnc(NC(=O)CC(C)c2ccccc2)s1 (centres unmarked)	1.39
CCC1Sc2ccc(S(=O)(=O)CCC(=O)Nc3cc(C)ccn3)cc2NC1=O (centres unmarked)	11.9
O=C(O)c1cccc(NC(=O)C23CC4CC(C2)CC(n2cnc(Cl)n2)(C4)C3)c1	6.02
COc1ccc(Cl)cc1Nc1cc(C)nc2ccccc12	-73

Source: publication PMC4336329 (PLoS ONE, 2015)
